Results as given in the supplement of paper PMC11006884.
The full data set covers some 6,500 targets. This sample favours those with a hit. About 2% of all pairs of compound and target were hits. Values without a mark were called inactive.

compound: COC(=O)C#Cc1ccccc1 [methyl 3-phenylpropiolate]; experiment: log2 ratio of iodoacetamide-alkyne labeling of the cysteine site, DMSO over compound (competition); higher = stronger covalent engagement of the cysteine by the compound, active = 1 or more; settings: 500 µM; treatment time 1 h; system: HEK293T cell lysate
Summary of the method: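 Three replicates, each with duplicate channels, were prepared from HEK293T lysate (2 mg/mL) treated with vehicle or electrophile at 500 µM for 1 h at ambient temperature. Iodoacetamide alkyne was then applied for 1 h, and samples were clicked to sCIP-TMT reagents, pooled, trypsin-digested overnight at 37 °C, enriched on streptavidin, acid-eluted and analysed on Orbitrap Eclipse LC-MS/MS with FAIMS, with FragPipe quantification. The log2 competition ratio per cysteine is the mean control-channel divided by the mean compound-channel reporter intensity. Cysteines quantified in only one replicate were left out.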

Target	log2 ratio of iodoacetamide-alkyne labeling
FBXO30 C317 (UniProt Q8TB52)	0.564
MYBBP1A C942 (UniProt Q9BQG0)	0.523
DHX37 C1026 (UniProt Q8IY37)	0.317
MYBBP1A C1031 (UniProt Q9BQG0)	0.225
MMS19 C549 (UniProt Q96T76)	1.36 (active)
AKAP1 C147 (UniProt Q92667)	1.02 (active)
CNN2 C175 (UniProt Q99439)	1.04 (active)
IRF2BP1 C363 (UniProt Q8IU81)	0.0738
HNRNPAB C98 (UniProt Q99729)	-0.0694
UniProt Q7RTV0_C61	0.11
CEP135 C316 (UniProt Q66GS9)	0.0231
INTS1 C643 (UniProt Q8N201)	0.127
EDC3 C137 (UniProt Q96F86)	1.09 (active)
UniProt Q86Y56_C409	0.492
GIGYF2 C289 (UniProt Q6Y7W6)	-0.00206
DARS2 C371 (UniProt Q6PI48)	0.442
LPCAT1 C216 (UniProt Q8NF37)	0.211
PHF6 C28 (UniProt Q8IWS0)	0.287

Target	log2 ratio of iodoacetamide-alkyne labeling
ARL6IP6 C48 (UniProt Q8N6S5)	0.392
UniProt Q99590_C478	0.396
TSR2 C17 (UniProt Q969E8)	0.599
CCT7 C310 (UniProt Q99832)	0.193
HDAC2 C417 (UniProt Q92769)	0.126
AKAP1 C102 (UniProt Q92667)	0.334
HSPH1 C650 (UniProt Q92598)	0.025
UniProt Q7LBC6_C1451	0.513
IRF2BP2 C16 (UniProt Q7Z5L9)	0.113
WDR19 C1332 (UniProt Q8NEZ3)	0.441
UniProt Q8WYL5_C626	1.19 (active)
NIPBL C1876 (UniProt Q6KC79)	0.17
UBR4 C1450 (UniProt Q5T4S7)	0.138
ZFYVE16 C174 (UniProt Q7Z3T8)	0.35
PDCD6IP C40 (UniProt Q8WUM4)	0.812
NCAPG C202 (UniProt Q9BPX3)	0.0426
ZNF318 C1559 (UniProt Q5VUA4)	0.605
